Source: PubChem BioAssay (Zoeller Lab, School of Medicine, Boston University)
PL synth Enamine: animal cell phospholipid biosynthesis inhibition, Enamine screen | ZR-82 CHO cells, pyrene fatty acid UV survival, CellTiter Blue; peroxisome-deficient CHO-K1 mutant line; plus DGAT-1, DGAT-2 and ACAT inhibitors | 20,000 compounds, 0.4% hits | calls only at 10 µM | AID 1347385;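 active = cell survival signal 2 SD away from solvent-only control wells, confirmed on one or two retests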;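 note: 3 h compound exposure then viability read about one day after UV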
Numbers without * were called inactive; i = inactive; + = active, no number. The sample as a whole holds a higher share of hits than the screen did.

SMILES | PL synth Enamine
O=[N+]([O-])c1ccc(N/N=C2\CCCCc3ccccc32)cc1 | +
NC(=S)N=Nc1c2[nH]c3ccccc3nc-2c2ccccc12 | i
Cc1nc(N)sc1N=Nc1cccc2ccccc12 | +
CCOC(=O)c1c(N)sc(C(N)=O)c1C | i
Cc1cnc(NC(=O)CN2C(=O)NC(C)(C)C2=O)s1 | i
C=C(C)CNC(=S)N/N=C/C1=CCC2CC1C2(C)C (configuration not stated) | i
CC1NC(=S)N(C2CC2)C1=O (configuration not stated) | i
O=C1Nc2ccc(Br)cc2C1=C(c1nc2ccccc2s1)c1nc2ccccc2s1 | +
Cc1ccc(-c2nnc(-n3nnc4cc(C)c(C)cc43)c3ccccc23)cc1C | i
CN(C)S(=O)(=O)N1CCN(c2ccc([N+](=O)[O-])c(NC3CC3)c2)CC1 | i
Cc1cc([N+](=O)[O-])ccc1NP1(=O)/C(=C2/N(C)c3ccccc3C2(C)C)C=NN1c1ccccc1 (configuration not stated) | i
CCOC(=O)c1c(C)[nH]c(-c2nc(N3CCN(C)CC3)sc2C)c1C | i
Oc1c(N=Nc2nc3ccccc3[nH]2)c2cccc3c2n1CCC3 | i
CC1(C)C2CC=C(/C=N/NC(N)=S)C1C2 (configuration not stated) | i
C[N+](CCOc1ccccc1)(CCOc1ccccc1)CCOc1ccccc1 | i
O=C(C[P+](c1ccccc1)(c1ccccc1)c1ccccc1)C12CC3CC(CC(C3)C1)C2 | i
CSc1cccc(NS(=O)(=O)c2ccc3c(c2)OCCO3)c1 | i
CN1/C(=C\C=N\N=C2c3ccccc3-c3ccccc32)C(C)(C)c2ccccc21 | +
CC(Nc1cc(N2CCNCC2)ccc1[N+](=O)[O-])C12CC3CC(CC(C3)C1)C2 (configuration not stated) | +
O=C(OCN1C(=O)c2ccccc2C1=O)C1=COCCO1 | i
O=S(=O)(N/N=C1\CCCc2ccccc21)c1ccc(Br)cc1 | i
C/C(=N\n1c(-c2ccc(OC(F)F)cc2)csc1=NC(C)C)c1ccc(-n2ccnc2)cc1 | +
Cc1ccc2nc(CSc3nnnn3C)cn2c1 | i
CC1(NC(=O)NC2(C)CCS(=O)(=O)C2)CCS(=O)(=O)C1 (configuration not stated) | i
CC(C)N=c1scc(-c2ccc(Cl)c(Cl)c2)n1/N=C/c1ccc2c(c1)OCCO2 | i
SMILES | PL synth Enamine
Cc1cccn2c(=O)c3cc(C(=O)N4CC(C)CC(C)C4)n(C)c3nc12 (configuration not stated) | i
O=[N+]([O-])c1ccc(N=Nc2ccc(NCC(F)(F)C(F)F)cc2)c(Cl)c1 | +
Cc1cc(C(=O)NC23CC4CC(CC(C4)C2)C3)c(C)s1 | i
O=C(CSc1nc2sc3c(c2c(=O)[nH]1)CCCC3)N(CCO)CCO | i
CC[n+]1ccc(/C=C/c2ccc(N(C)C)cc2)cc1 | +
Brc1ccccc1C=C(c1nc2ccccc2s1)c1nc2ccccc2s1 | i
CN(C)c1ccc(N=Cc2cc([N+](=O)[O-])ccc2OC(F)F)cc1 | i
C=CCn1c(C)nnc1SCC(=O)N1N=C2/C(=C/c3ccco3)CCCC2C1c1ccco1 (configuration not stated) | i
Cc1cc(C)c2[nH]c(O)c(N=Nc3ccccn3)c2c1 | +
Cc1cccc(N=Nc2c(C)nn(-c3ccccc3)c2N)c1C | i
Cc1sc2ncnc(NC3CCC(O)CC3)c2c1C (configuration not stated) | i
C=CCn1c(SCC(=O)c2cc(C)n(CC3CCCO3)c2C)nc2sc3c(c2c1=O)CCC3 (configuration not stated) | i
Fc1cc(Cl)ccc1NC(=S)Nc1ccc(Cl)c(Cl)c1 | +
O=[N+]([O-])c1ccc(N/N=C2\CCc3ccccc32)cc1 | +
O=C(O)CC1Sc2ccccc2NC1=O (configuration not stated) | i
O=C1NC(=S)S/C1=C\c1c(F)cccc1F | i
Cc1ccc(C)c(-n2cn[nH]c2=S)c1 | i
CC(NS(=O)(=O)c1ccc(Cl)c(C(F)(F)F)c1)C1CC2CCC1C2 (configuration not stated) | i
CCCCN(CCCC)[P+](Nc1n[nH]c(=O)[nH]c1=O)(N(CCCC)CCCC)N(CCCC)CCCC | +
O=C(c1ccccc1)C(Sc1nnc(-c2ccc3c(c2)OCO3)o1)c1ccccc1 (configuration not stated) | +
COCCCn1c(-c2cc(OC)ccc2OC)csc1=Nc1ccc(OC(F)F)cc1 | i
CC(C)n1ncc2c(C(=O)NC3=NCCS3)cc(C3CC3)nc21 | i
Fc1ccc(/C=N/Nc2nncc3ccccc23)cc1F | i
S=C(NNc1ccnc2cc(Cl)ccc12)Nc1ccc(Cl)cc1 | i
CC1(C)C2CC=C(/C=N/NC(=S)NC3CCCCC3)C1C2 (configuration not stated) | +
SMILES | PL synth Enamine
COc1ccc2nc(SCc3nc4ccccc4s3)[nH]c2c1 | i
O=[N+]([O-])c1ccc(N/N=C/c2ccc(-n3nncc3C34CC5CC(CC(C5)C3)C4)cc2)cc1 | +
O=[N+]([O-])c1ccc(N=P(c2nc3ccccc3o2)(N2CCOCC2)N2CCOCC2)cc1 | i
O=[N+]([O-])c1ccc(-n2cccc2)nc1 | i
c1ccc(-c2csc3nc(-c4cccnc4)nc(Oc4ccc(-c5nnco5)cc4)c23)cc1 | i
CC1(C)C2CC=C(/C=N/NC(=S)Nc3cccnc3)C1C2 (configuration not stated) | i
CN(C)C(=O)CN1CCN(S(=O)(=O)c2cccs2)CC1 | i
CCN(CC)S(=O)(=O)c1ccc(N=Nc2c(O)[nH]c3c(C)cc(C)cc23)nc1 | i
CCOC(=O)c1c(C)oc(N)c1C(N)=O | i
Cn1nnnc1SCCn1cnc2c1c(=O)n(C)c(=O)n2C | i
Nc1ccc([N+](=O)[O-])cc1C(F)(F)F | i
Cc1ccc(C(=O)C(C)Sc2nnc(-c3ccc4c(c3)OCO4)o2)cc1C (configuration not stated) | i
CSc1ccccc1N=C/C=C1/N(C)c2ccccc2C1(C)C | i
Cc1ccc(NP2(=S)/C(=C3/N(C)c4ccccc4C3(C)C)C=Nc3c2c(C)nn3-c2ccccc2)cc1C (configuration not stated) | i
CC(NS(=O)(=O)c1ccc(F)c(F)c1)C12CC3CC(CC(C3)C1)C2 (configuration not stated) | i
O=[N+]([O-])c1ccc(Cl)c(S(=O)(=O)Nc2ccc(SC(F)F)cc2)c1 | i
Cc1cc(C)n(CC(O)Cn2c3ccc(Br)cc3c3cc(Br)ccc32)n1 (configuration not stated) | i
CCOC(=O)c1c(C)[nH]c(C(=O)COC(=O)c2ccc(C)s2)c1C | i
Cc1nn(-c2ccccc2)c2c1P(=S)(Nc1ccc([N+](=O)[O-])cc1)/C(=C1/N(C)c3ccccc3C1(C)C)C=N2 (configuration not stated) | i
O=C(CSc1nnc(-c2ccc3c(c2)OCO3)o1)CSc1nnc(-c2ccc3c(c2)OCO3)o1 | i
CN(C)c1ccc(/C=C/c2cccc[n+]2C)cc1 | i
CCNC(=S)N/N=C/C1=CCC2CC1C2(C)C (configuration not stated) | i
NC(=NS(=O)(=O)c1ccc(Cl)cc1)c1ccc(Cl)cc1 | i
O=C(Cn1cc(C(F)(F)F)ccc1=O)NC(=O)NC1CCCC1 | i
O=C(/C=C/c1cccs1)NC1CCCC1 | i
CC(C)NC(=S)N/N=C/C1=CCC2CC1C2(C)C (configuration not stated) | +
S=C(NNc1ccnc2cc(Cl)ccc12)Nc1ccccc1Cl | +
COCCNC(=S)N/N=C/c1cccs1 | i
Cn1c(-c2ccccc2)c(/C=N/Nc2nncc3ccccc23)c2ccccc21 | +
COc1ccccc1N=Nc1c(O)ccc2ccccc12 | i
